NALP1 yeast inh – inhibitors of NALP1 inflammasome in yeast; S. cerevisiae NALP1/ASC/caspase-1 growth, X-gal OD620, 72 h; inhibition, % at 10 µM; hit rate 0.61% among 280,000; AID 2071; in the data active = inhibition mostly above about 24%, no sharp cut-off; inactive = mostly below about 32%
SUMO Mot1 rescue – inhibitors of SUMOylation pathway: yeast Mot1-301 growth rescue. S. cerevisiae Mot1-301 growth rescue, ATP luminescence, 38.5C; percent above DMSO median, 100 means doubled. growth rescue, % at 18.8 µM. hit rate 1% among 320,000;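 active = every valid replicate shows activation above 250% relative to neutral control wells; inactive = the rest, any valid replicate at or below 250%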;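 note: OY570 slx delta 5 strain wells were the positive control but not used for scaling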
CHT allo act – allosterically activates the human high affinity choline transporter; CHT-expressing cells, membrane potential dye, choline EC20; active compounds read high; LV-AA mutant CHT in HEK293 cells; B-score at 10 µM; hit rate 0.49% among 310,000; AID 488977;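 active = initial fluorescence not abnormally high and integrated response B-score, plate-corrected, over 3 SD above library mean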
Target sequence (Q9GZV3 whole entry, looked up): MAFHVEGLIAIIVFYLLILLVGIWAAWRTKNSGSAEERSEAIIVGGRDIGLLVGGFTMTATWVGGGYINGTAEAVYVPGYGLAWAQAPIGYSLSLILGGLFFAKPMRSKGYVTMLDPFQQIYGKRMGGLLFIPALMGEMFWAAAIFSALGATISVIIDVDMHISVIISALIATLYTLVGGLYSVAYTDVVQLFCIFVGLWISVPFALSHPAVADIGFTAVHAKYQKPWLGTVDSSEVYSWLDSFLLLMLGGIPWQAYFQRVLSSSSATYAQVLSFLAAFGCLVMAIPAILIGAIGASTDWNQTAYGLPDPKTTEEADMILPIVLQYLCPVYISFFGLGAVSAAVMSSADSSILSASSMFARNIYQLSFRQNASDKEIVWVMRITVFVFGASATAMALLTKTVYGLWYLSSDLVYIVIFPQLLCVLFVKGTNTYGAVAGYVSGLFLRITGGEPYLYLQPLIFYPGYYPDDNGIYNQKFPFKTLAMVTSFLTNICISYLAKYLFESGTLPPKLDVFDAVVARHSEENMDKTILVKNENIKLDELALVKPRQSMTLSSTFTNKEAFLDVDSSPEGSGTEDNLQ
A1 inh – inhibitors of the anti-apoptotic protein A1, read as caspase activation; hit rate 0.066% among 330,000; MEF A1-2A-BIM cells, Caspase-Glo 3/7 luminescence, 3 h; percent of clofoctol response, vehicle zero; caspase activation, % (concentration not given with the values); AID 2462;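 active = over half of replicate activation scores above 10%, or exactly half above 10 with the replicate mean above 10; inconclusive = replicate mean below 10 yet half the replicates above 10; inactive = over half of replicates below 10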
NLRP3 yeast inh – blocks the NALP3 inflammasome reconstituted in yeast | Yeast reconstituted NLRP3/ASC/caspase-1, beta-gal luminescence, 24 h | inhibition, % at 10 µM | hit rate 0.39% among 330,000 | AID 2825;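 active = inhibition of 50% or more; inactive = inhibition below 50%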;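 note: plate controls were induced DMSO wells for no effect and uninduced yeast grown without galactose for full effect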
CHT block – inhibitors of human choline transporter CHT; CHT-expressing cells, membrane potential dye, choline response; active compounds read low; hit rate 0.86% among 310,000; AID 488975; B-score at 10 µM;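 active = B-score over 3 SD under the library average, and starting fluorescence ratio not unusually high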;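 note: choline stimulus applied at its EC90 after an EC20 pre-addition; B-score computed on integrated fluorescence ratio after choline addition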
Mot1 SUMO dose – yeast SUMO pathway inhibition in dose response. AID 493004. growth activity, percent, % at 42 µM. shares compounds with SUMO Mot1 rescue. S. cerevisiae Mot1-301 galactose growth, ATP luminescence, 24 h; -100 = growth of slx-deleted rescue strain. 2,300 tested, under 10 active;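 active = Signal drops as the depositor expects, and the fitted half-maximal dose is no more than ten times the top valid tested dose; inconclusive = Poor fit, or a flat curve whose signal drops by 30% to 70%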;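 note: more negative values mean stronger growth rescue toward the control strain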
* marks the source's active call; other numbers are inactive results; i = inactive; ? = inconclusive; nt = no result shown; + = active, no number. Only some compounds are listed: those with a hit (about 3% of all), similar ones and a draw of the others.

SMILES | NALP1 yeast inh | SUMO Mot1 rescue | CHT allo act | A1 inh | NLRP3 yeast inh | CHT block | Mot1 SUMO dose
CC(C)NC(=O)CCCc1cn(C)c2ccccc12 | 2.3 | 502.7* | i | 0.0 | 7.8 | i | 0.8
CN(Cc1ccccc1)C(=O)c1oc(=O)c2ccccc2c1-c1ccccc1 | 40.6 | 52.6 | i | -0.1 | 14.1 | i | nt
COc1ccc(N2CCN(C(=O)c3ccncc3)CC2)cc1 | -1.1 | 4.7 | i | 0.0 | -1.6 | i | nt
COc1ccccc1NC(=O)c1ccc(N2CC3CC(C2)c2cccc(=O)n2C3)c(NC(=O)c2ccncc2)c1 (centres undefined) | 22.5 | -6.2 | i | 0.3 | 3.5 | i | nt
Cc1ccc(C(C(=O)Nc2ccc3c(c2)OCO3)N(C)C(=O)/C=C\c2ccc3c(c2)OCO3)cc1 (centres undefined) | 26.0 | 382.9* | i | -0.2 | 9.8 | i | 0.2
CC(C)(C)OC(=O)C[C@H]1C/C=C\C[C@@H](CC(=O)N(CCO)Cc2ccccc2)C(=O)N[C@H](Cc2c[nH]c3ccccc23)COC1=O | nt | -14.3 | nt | 0.7 | 15.7 | nt | nt
OCC1(Cc2ccc(Cl)cc2)CCN(Cc2ccccc2F)CC1 | 2.3 | 19.7 | i | 0.4 | 9.6 | i | nt
COCCC(=O)N1CCC(Oc2ccc(C(=O)N(C)Cc3cc(C)no3)cc2)CC1 | 4.8 | -16.3 | i | 0.0 | 17.4 | i | nt
Cc1ccc(N2CC(O)=C(c3nc4ccccc4c(=O)[nH]3)C2=N)cc1C | -3.6 | 16.1 | i | 0.2 | 39.8 | i | nt
COc1ccc(C(=O)N/C(=C\c2cn(C)c3ccccc23)C(=O)OCCN(C)C)cc1 | 5.3 | 506.8* | i | 0.4 | 32.5 | i | 0.0
O=C(Nc1cnccn1)Nc1ccccc1Cl | 15.2 | 9.1 | i | -3.8 | 14.8 | i | nt
CCCCN(C)C(=O)CCC(=O)Nc1ccc2nc(N3CCN(C)CC3)cc(C)c2c1 | 11.6 | 448.9* | i | 1.3 | -1.4 | i | 0.1
O=C(CSc1n[nH]c(-c2ccncc2)n1)Nc1ccc(Cl)c(C(=O)O)c1 | 6.7 | -4.9 | i | -0.5 | 13.3 | i | nt
CCCCOC(=O)c1ccc(NC(=O)c2c(N)n(C)c(=O)[nH]c2=O)cc1 | nt | 13.0 | i | 0.6 | 12.4 | i | nt
COc1ccc(-c2csc(NC(=O)CS(=O)(=O)c3ccc(F)cc3)n2)cc1OC | nt | 555.2* | i | 0.7 | 6.0 | i | -0.3
Cc1cn(-c2cc(NC(=O)c3ccc(C)c(NC(=O)c4cccc(-c5cn[nH]c(=O)c5)c4)c3)cc(C(F)(F)F)c2)cn1 | 14.0 | 14.4 | i | 0.5 | 7.6 | i | nt
CCN(CC)CCCn1c2c(c(SCC(=O)Nc3ccc(C)c(F)c3)nc1=O)CCC2 | nt | -20.2 | i | -0.5 | 2.3 | i | nt
O=C(CSc1nc(-c2ccccc2)cc(=O)[nH]1)Nc1ccc(Br)cc1 | 28.5 | 422.5* | i | -0.7 | 2.0 | i | -1.1
COc1ccc2cc(C(=O)Nc3ccc(Cl)cc3)sc(=O)c2c1OC | 26.2 | 752.4* | i | -0.5 | 18.0 | i | 0.3
COc1ccc(C(=O)N/N=C(\C)CC(=O)Nc2ccc3ccccc3c2)c(OC)c1 | 20.2 | 10.9 | i | 0.1 | 8.5 | i | nt
CCNC(=S)N1CCN(CCN=CC2=C(O)CC(c3cccs3)CC2=O)CC1 (centres undefined) | -3.2 | -7.8 | i | 0.3 | 17.7 | i | nt
CCCCn1c2nc3ccccc3nc2c2c(=O)n(CCC)cnc21 | -7.0 | 730.8* | i | -0.8 | 27.5 | i | 0.1
CC(=O)Nc1cccc(OCC(O)Cn2c(C)nc3ccccc32)c1 (centres undefined) | -8.8 | 655.0* | i | 0.7 | 5.4 | i | 0.2
COC(=O)CCCC(=O)NCC1(N(C)Cc2ccccc2)Cc2ccccc2C1 | 12.7 | 387.3* | i | 1.3 | 15.9 | i | 0.7
COc1ccc(NS(=O)(=O)c2ccc(NC(=O)c3ccccc3)cc2)nn1 | 10.6 | 0.1 | i | -0.5 | 16.9 | i | nt
SMILES | NALP1 yeast inh | SUMO Mot1 rescue | CHT allo act | A1 inh | NLRP3 yeast inh | CHT block | Mot1 SUMO dose
O=[N+]([O-])c1ccccc1OCCCOc1cccc2cccnc12 | 14.7 | 29.7 | i | 1.4 | 33.6 | i | nt
COc1ccc(C2=NN(C(=O)CCC(=O)O)C(c3ccc([N+](=O)[O-])cc3)C2)cc1 (centres undefined) | -5.1 | 3.5 | i | -0.7 | 14.0 | i | nt
O=C1CC(C(=O)N2CCN(c3ccccn3)CC2)CN1Cc1ccccc1Cl (centres undefined) | nt | -7.0 | i | 0.7 | 1.9 | i | nt
CCc1nnc(NC(=O)c2cccc(S(=O)(=O)N3CCN(c4ccccc4)CC3)c2)s1 | 16.7 | 572.0* | i | 0.1 | -12.3 | i | -0.4
O=C(COc1ccc(S(=O)(=O)N2CCOCC2)cc1)Nc1ccccc1Cl | -20.5 | 5.1 | i | 0.3 | 4.6 | i | nt
O=C(CNS(=O)(=O)c1ccc(F)cc1)N1CCCC1 | nt | -13.5 | i | -0.1 | 6.3 | i | nt
CCOC(=O)C1=C(C)NC(C)=C(C(=O)OCC)C1C(=O)OC1CCOC1=O (centres undefined) | 14.4 | 462.5* | i | -0.1 | 17.4 | i | 0.5
Cc1csc(NC(=O)CCCC(=O)c2ccccc2)n1 | 9.1 | 5.5 | i | 1.3 | 16.4 | i | nt
COc1ccc(S(=O)(=O)N2CCc3cc4c(cc3C2C)OCCCO4)cc1 (centres undefined) | -5.7 | 599.9* | i | -0.5 | 17.1 | i | -0.6
CCOC(=O)c1ccc(CNC(=O)C2CCCCC2C(=O)OCC(F)(F)F)o1 (centres undefined) | 16.9 | + | i | -0.4 | 11.4 | i | 0.4
CC[C@H](C)[C@@H](CN[C@H](C)CNC)NCCC(c1ccccc1)c1ccccc1 | 0.6 | -6.9 | i | -0.4 | 15.2 | i | nt
CC(=O)CSc1ncnc2sc3c(c12)CCCC3 | -2.0 | 712.2* | i | -0.5 | -8.1 | i | 0.4
CN(C(=O)COC(=O)c1cc2ccccc2cc1O)c1c(N)n(Cc2ccccc2)c(=O)[nH]c1=O | nt | 426.7* | i | -0.4 | 6.8 | i | 0.3
COc1ccccc1-c1nc2ccccc2nc1-c1ccccc1OC | 13.8 | 394.9* | i | 0.5 | -5.5 | i | -0.5
CC(=O)Oc1c(C)c2c3c(c1OC(C)=O)[C@@H](C)CC[C@@H]3[C@@H](C)C[C@H]2C=C(C)C | nt | -3.1 | nt | 1.8 | 12.3 | nt | nt
COc1ccc(CCNC(=O)C/C(C)=N/NC(=O)COc2ccc(C)cc2Br)cc1OC | 0.0 | 904.0* | i | -0.3 | 13.9 | i | 0.3
Cc1ccc(-c2csc(NC(=O)CSC3=NCCS3)n2)cc1 | -85.6 | 26.5 | i | 0.1 | 18.8 | i | nt
COc1ccc(C(=O)N2CCN(c3ccc(NC(=O)c4cccnc4)cc3)CC2)cc1 | 30.4 | 457.7* | i | 0.6 | 6.8 | i | 0.5
COc1ccccc1NC(=S)N(Cc1ccccc1)Cc1cccs1 | 15.2 | + | i | -0.4 | -0.9 | i | -0.1
CCOC(=O)C1(CC2CCCCO2)CCN(Cc2c(C)cc(C)cc2-n2cccn2)CC1 (centres undefined) | 9.5 | 7.6 | i | 2.6 | 0.4 | i | nt

High-throughput results: PubChem BioAssay, several laboratories
